# Assay: compound effects on differentiated 3T3-L1 adipocyte viability – cell-based, 3T3-L1 adipocytes, calcein-AM fluorescence, 48 h, basal, profiling panel (AID 1163); note: test concentration not given here
# Conditions: 3T3-L1 adipocytes viability, higher = more signal
row,Compound,z-score
1,COC(=O)[C@@]1(Cc2ccc(OC)cc2)[C@H]2c3cc(C(=O)N4CCCC4)n(CCc4ccccn4)c3C[C@H]2CN1C(=O)c1ccccc1,1.13
2,CC(=O)N1Cc2ccccc2C[C@@]2(N=C(c3ccc(OCCCO)cc3)O[C@H]2c2ccccc2)C1=O,0.609
3,CC(C)NC(=O)[C@@]1(c2ccc([N+](=O)[O-])cc2)CC(=O)N(C(C)C)[C@@H]1c1ccc(CO)cc1,0.63
4,CC(C)C(O)C1C=CC2C(=O)N(C)C(=O)C2N1N1CCCCC1 (stereo not given),-0.0255
5,CCCC[C@@H]1C[C@H]1[C@@H](NC(=O)c1ccccc1)c1ccccc1,-0.902
6,CCN(CC)c1ccc(N2CC=CC34O[C@@H]5/C=C\CCCOC(=O)C5[C@H]3C(=O)N(CCCO)[C@@H]4C2=O)cc1 (stereo not given in full),0.275
7,COc1ccc(C(O)C2C=CC3C(=O)N(c4ccccc4)C(=O)C3N2Nc2ccccc2)c2ccccc12 (stereo not given),-2.02
8,O=[N+]([O-])c1ccc(C[n+]2ccc(CCCO)cc2)o1,1.01
9,C[N+](C)(C)CCCCNC(=O)[C@H]1C[C@H]2C(=O)N3CCC[C@H]3C(=O)N2[C@H]1c1ccc(O)cc1,0.0179
10,COCCOC(=O)N1C(=O)[C@@]2(c3ccccc31)[C@H](C(=O)N1CCCCCCC1)[C@H]1C(=O)O[C@H](c3ccccc3)[C@H](c3ccccc3)N1[C@@H]2c1ccccc1OCCO,0.293
11,C=CCC(OC(C)=O)[C@@H]1[C@@H](N(Cc2ccc(-c3ccccc3)cc2)C(=O)c2ccc(C)cc2)c2cc(OCCCO)ccc2N1C(=O)Cc1ccc(OC)cc1 (stereo not given in full),0.705
12,COC(=O)[C@@]1(Cc2ccc(OC)cc2)[C@H]2c3cc(C(=O)N4CCCC4)n(C[C@H](O)CO)c3C[C@H]2CN1C(=O)c1ccccc1,-0.113
13,O=C1O[C@H](c2ccccc2)[C@H](c2ccccc2)N2[C@H]1[C@@H](C(=O)NC[C@H](O)c1ccccc1)[C@]1(C(=O)Nc3ccc(C#CC4=CCCCC4)cc31)[C@H]2c1ccc(O)cc1,1.72
14,COc1ccc([Si](C)(C)[C@@H]2[C@@H](CCO)O[C@]3(C(=O)N(Cc4ccccc4)c4ccc(N(C=O)c5ccccc5)cc43)[C@H]2C)cc1,-0.895
15,COc1cc(NN2C(C(O)c3ccccc3)C=CC3C(=O)N(c4ccccc4)C(=O)C32)cc(OC)c1OC (stereo not given),0.0146
16,CN(C)CCCCNC(=O)[C@@H]1C[C@@H]2C(=O)N[C@@H](CCCCN)C(=O)N2[C@@H]1c1cccc(OCCO)c1,-0.736
17,COc1c(C)cc(-c2cc3c(c(-c4ccccc4)n2)[Si](C(C)C)(C(C)C)O[C@H]3c2ccccc2)cc1C,-0.11
18,[N-]=[N+]=NCc1ccccc1C[C@]1(C(=O)NCc2ccccc2)COC(c2ccc(OCCCO)cc2)=N1,-0.679
19,C=CCOC(=O)[C@@H]1[C@H]2C(=O)O[C@H](c3ccccc3)[C@H](c3ccccc3)N2[C@H](c2ccc(OCCOC(=O)[C@H]3C[C@H]4C(=O)N[C@@H](CCCC[N+](C)(C)C)C(=O)N4[C@H]3c3cccc(OCCO)c3)cc2)[C@@]12C(=O)Nc1ccc(I)cc12,0.194
20,O=C1OCC=C[C@H]2OC34C=CCN(c5ccc(Cl)cc5)C(=O)[C@H]3N(CCCO)C(=O)[C@@H]4[C@@H]12 (stereo not given in full),1.46
21,O=c1cccc(-c2ccccc2)o1,0.0455
22,C=C(COC)C(=O)CC[C@H](OC(=O)c1cccnc1)c1ccccc1OCCO,-0.751
23,CCCCCN1CC=CC23O[C@@H]4C=CCCOC(=O)C4[C@H]2C(=O)N(CCCO)[C@@H]3C1=O (stereo not given in full),0.133
24,CCN(CC)c1ccc(N2CC=CC34O[C@@H]5C=CCOC(=O)[C@@H]5[C@H]3C(=O)N(CCCCCO)[C@@H]4C2=O)cc1 (stereo not given in full),1.1
25,C#C[C@H]1Oc2ccccc2S(=O)(=O)N2CCC[C@@H]12,-0.401
26,O=C1C2C=CC(C(O)c3ccc(B(O)O)cc3)N(Nc3ccc([N+](=O)[O-])cc3)C2C(=O)N1c1ccccc1 (stereo not given),-0.167
27,O=C1OCCC/C=C\[C@H]2OC34C=CCN(CCN5CCOCC5)C(=O)[C@H]3N(CCO)C(=O)[C@@H]4C12 (stereo not given in full),1.72
28,CC(=O)n1cc(C(O)C2C=CC3C(=O)N(c4ccccc4)C(=O)C3N2Nc2ccc(C#N)cc2)c2ccccc21 (stereo not given),-0.876
29,COc1ccc(C(=O)Nc2cccc(CN3C(=O)[C@@]4(O[C@@H](CCn5cc([C@H](O)c6ccccc6)nn5)[C@H]([Si](C)(C)c5ccc(OC)cc5)[C@H]4C)c4ccccc43)c2)cc1,0.0953
30,COC(=O)[C@@]1(Cc2ccc(F)cc2)[C@H]2c3cc(C(=O)N4CCCC4)n(CCc4ccc(OC)c(Br)c4)c3C[C@H]2CN1C(=O)c1ccccc1,-0.483

# From PubChem BioAssay
